Hits are enriched below; roughly 4.7% of the tested compounds scored in any of these assays.
TRHR ag = agonists of human TRH receptor | P34981 | activation, % at 2 µM | actives 0.18% (n = 360,000) | TRHR cells, calcium flux fluo-8, FDSS agonist mode
Target sequence (P34981 whole entry, looked up): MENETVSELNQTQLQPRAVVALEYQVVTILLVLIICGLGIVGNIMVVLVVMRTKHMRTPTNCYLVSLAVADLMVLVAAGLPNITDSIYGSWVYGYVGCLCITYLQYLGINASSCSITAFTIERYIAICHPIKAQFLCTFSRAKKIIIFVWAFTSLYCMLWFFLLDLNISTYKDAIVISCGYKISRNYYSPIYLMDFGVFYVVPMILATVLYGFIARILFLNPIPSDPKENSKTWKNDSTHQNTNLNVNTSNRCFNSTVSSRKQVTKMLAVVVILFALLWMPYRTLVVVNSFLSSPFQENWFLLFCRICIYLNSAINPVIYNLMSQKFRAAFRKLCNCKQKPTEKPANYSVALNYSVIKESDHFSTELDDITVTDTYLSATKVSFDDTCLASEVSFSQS
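In this calcium-flux screen, cells bearing human TRHR are dye-loaded with fluo-8, baselined for 10 cycles, then exposed to library compounds; positive kinetic calcium responses during the agonist phase mark hits, with TRH as control.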
D1 potentiator = human D1 dopamine receptor positive modulation; actives 0.036% (n = 360,000); potentiation, % at 10 µM; P21728; HEK293 TREx D1 cells, calcium flux, dopamine EC20 potentiation; in the data active means potentiation above about 30%
D1 antag = human D1 dopamine receptor antagonism; HEK293 TREx D1 cells, calcium flux, dopamine EC80; active compounds read low; activity change, negative = inhibition, % at 10 µM; actives 3.2% (n = 360,000); AID 504652; in the data active means activity change below about -30%
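Cells carrying a force-coupled, tetracycline-inducible human D1 receptor report calcium flux. Each well gets a 10 s baseline, compound with 180 s monitoring, then an EC80 dopamine stimulus with a second 180 s kinetic read.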
TRHR PAM = allosterically enhances the human TRH receptor. actives 0.66% (n = 360,000). P34981. enhancement, % at 2 µM. AID 493056. TRHR cells, fluo-8 calcium fluorescence, EC20 TRH enhancement; in the data active means enhancement above about 30%
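Enhancer read-out: after compound pinning and an initial kinetic agonist-mode read, an EC20 of TRH (10 nM final) was injected and fluo-8 calcium signal (Ex 480/Em 530) followed at 1 s/cycle for 100 cycles in TRHR-expressing cells.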
D1 agonist = agonists of human D1 dopamine receptor. P21728. HEK293 T-REx D1 cells, calcium flux, agonist mode. activation, % at 2 µM. actives 1% (n = 360,000)
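Inducible HEK293 T-REx D1 cells, force-coupled to calcium signalling, were plated at 4000 cells/well with tetracycline and held overnight at 30 C. After no-wash calcium dye loading, compound-evoked calcium rise over 180 s flagged agonists.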
Large screens that a line does not name were inactive. Unless noted, no stated cut-off is given here; in the data, active means activation above about 30%; inactive means the rest.

Nc1ccc2c(c1)Cc1cc([N+](=O)[O-])ccc1-2	TRHR ag 44, D1 antag -36, D1 agonist 122
O=C(Cn1ccc2cc(S(=O)(=O)N3CCCCCC3)ccc21)NCc1cccc(Cl)c1	none
CCOc1ccc(CONS(=O)(=O)c2ccc(NC(C)=O)cc2)cc1Cl	D1 agonist 68.5
CCOC(=O)c1cc(OC(=O)c2cccnc2)n(-c2ccccc2)n1	D1 antag -39
CCCCOC(=O)c1ccc(NC(=O)Cc2coc3c(C)c(C)ccc23)cc1	none
COc1ccc(S(=O)(=O)N2CCC(N3CCN(Cc4ccccc4)CC3)CC2)cc1	TRHR PAM 31
O=C(O)CCC(=O)NNC(=O)c1cccc(Br)c1	none
Cc1ccc2c(=O)cc(C(=O)NCc3ccccc3)oc2c1	none
O=C(N/N=C/c1cc([N+](=O)[O-])ccc1O)c1cc(-c2ccccc2)nc2ccccc12	none
Cc1ccc(-n2ncc(C(=O)NCCc3ccsc3)c2C2CCN(C(=O)OC(C)(C)C)CC2)c(C)c1	none
CCCCN(C)CC(O)Cn1cc(/C=C/C(=O)c2ccc(Br)cc2)c2ccccc21 (stereo not drawn)	D1 antag -57, D1 agonist 126
Cc1cccc(N2CCN(C(=O)C3CCC(CNS(=O)(=O)c4cccs4)CC3)CC2)c1C (stereo not drawn)	none
COc1ccc(CCNC(=O)c2c(C)nn(-c3ccccc3)c2Cl)cc1OC	none
COc1cccc(C(=O)Nc2nc(-c3nnn(-c4cccc(Cl)c4C)c3C)ns2)c1	none
COc1cc(/C=c2\s/c(=C(/C#N)C(=O)N3CCCC3)n(-c3ccccc3)c2=O)ccc1O	TRHR ag 71.5, D1 agonist 138.0
Cc1cc(=O)n2nc(N3CCCC(C(=O)NCCCN4CCc5ccccc5C4)C3)sc2n1 (stereo not drawn)	D1 antag -32
COc1ccc(-n2c(NCCN(C)C)nc3sc4c(c3c2=O)CCCCC4)cc1	D1 agonist 56.0
CCCCCCOc1ccc(C2C(=O)N(C3CCCCC3)CC(=O)N2CCC)cc1 (stereo not drawn)	none
CCCCS(=O)(=O)c1oc(-c2ccc(F)cc2)nc1S(=O)(=O)c1ccccc1	none
Cc1cc(NS(=O)(=O)c2ccc(NC(=O)/C=C/c3ccc(C)o3)cc2)nc(C)n1	none
O=C(Nc1ccc(F)cc1F)C(Cc1ccccc1)N1Cc2ccccc2C1=O (stereo not drawn)	none
NC(=O)c1ccccc1	D1 antag -99
O=C1c2ccccc2C(=O)N1CCCCSc1nnnn1-c1ccccc1	D1 antag -30, D1 agonist 71
Cc1ccc(S(=O)(=O)NC(Cc2ccccc2)C(=O)O)cc1 (stereo not drawn)	none
COc1cc2ccccc2cc1C(=O)Nc1ccc2oc(-c3ccc(F)cc3Cl)nc2c1	none
O=S(=O)(NCc1ccc(Cl)cc1)c1ccc(N2CCCCS2(=O)=O)cc1	D1 antag -35
Cc1cccc(OCC(=O)Nc2ccc3c(c2)nc(CCN2CCN(c4ccccn4)CC2)n3C)c1	D1 antag -31
COc1ccc(CCNC(=O)c2ccc3c(c2)CCN3S(=O)(=O)c2ccc(C)cc2)cc1	none
CC1CC1C(=O)OCc1cc(=O)n2cc(Br)ccc2n1 (stereo not drawn)	TRHR PAM 34
CCOc1cccc(CNC(=O)c2ccc(N3CCCC3)c(NC(=O)NCc3ccc(F)cc3)c2)c1	D1 antag -35
CCC(Cc1ccccc1)NC(=O)c1csc2c1CCCCC2 (stereo not drawn)	none
Cc1ccc(NS(=O)(=O)c2ccc(NC(=O)C3CCCO3)cc2)cc1 (stereo not drawn)	D1 agonist 38.7
COc1cc(/C=N/NC(=O)C23CC4CC(CC(C4)C2)C3)cc(Br)c1O	none
Cc1ccc(-n2nc3c(N4CCC(C(=O)NCCc5ccccc5)CC4)nnc(C)c3c2C)cc1	D1 antag -72
Cc1ccc2sc(N(CCCN(C)C)C(=O)CCS(=O)(=O)c3ccccc3)nc2c1C	D1 agonist 64.1
CCOC(=O)c1c(NC(=O)C(C)N2CCN(C(=O)c3ccco3)CC2)sc2c1CCCC2 (stereo not drawn)	D1 agonist 39.9
COc1ccc(C(=O)OCc2cc(=O)n3c(C)csc3n2)cc1F	none
O=C(CN1CCN(Cc2ccc(F)cc2)C1=O)NCc1ccccc1	none
O=C(NCc1ccco1)C1CCN(C(=O)c2ccc([N+](=O)[O-])cc2)CC1	D1 antag -45
CCOc1ccc(-c2cccc(NS(=O)(=O)c3c(C)cc(C)cc3C)c2)nn1	none
CCC(=O)N1c2ccc(S(=O)(=O)NCc3cccc(OC)c3)cc2CC1C (stereo not drawn)	D1 antag -76
COc1ccc(Nc2sc(C(=O)c3ccccc3)c(N)c2C(=O)Nc2cc(C)ccc2C)c(OC)c1	D1 agonist 47
Cc1ccc(NC(=O)c2c(C)cc(C)nc2SCC(=O)Nc2ccc(Br)cc2)cc1	none
Cc1nn(-c2ccccc2)c2c1N(CCCC(=O)NCc1ccccc1)C(=O)CS2	none
Cc1ccc(S(=O)(=O)N2CCC(=O)N(C(CO)Cc3ccccc3)CC2)cc1 (stereo not drawn)	D1 antag -43
Cc1ccc(C(=O)NC(=S)Nc2ccc(S(=O)(=O)N3CCN(C)CC3)cc2)cc1	D1 antag -56
COc1cnc(-c2ccccn2)nc1Sc1ccccc1Cl	D1 agonist 32.3
CCCCN1CC(c2nc3ccccc3n2CCCCOc2cccc(C)c2C)CC1=O (stereo not drawn)	none
COc1ccc(S(=O)(=O)N2CCC(N3CCN(Cc4ccc(F)cc4)C(=O)C3=O)CC2)cc1	D1 antag -36
COc1ccc(OC)c(NC(=O)Cn2c(=O)c3cccn3c3ccccc32)c1	none
O=C(Cc1ccc(Cl)cc1)NC(=S)Nc1ccccc1N1CCOCC1	D1 antag -33.8, D1 agonist 34.1
O=C(NCCC1=CCCCC1)c1ccc(Cl)cc1	D1 antag -41
O=C(O)Cc1ccc(NC(=O)c2ccc3c(c2)C(=O)N(CC2CCCO2)C3=O)cc1 (stereo not drawn)	D1 antag -39
CCCOc1ccc(/C=C/C(=O)Nc2ccc([N+](=O)[O-])cc2)cc1	D1 antag -43
CCCCN(C)S(=O)(=O)c1cc(-c2nnc3c4ccccc4c(C)nn23)ccc1C	none
C/C(=N\OCC(=O)Nc1ccc2c(c1)OCCO2)c1ccc2c(c1)OCCO2	none
NC(=S)Nc1ccc(Oc2ccc(NC(N)=S)cc2)cc1	D1 antag -30
CCOCCCNC(=O)c1cn(CC)c2ccc(S(=O)(=O)N3CCC(C)CC3)cc2c1=O	D1 antag -34
O=C(Cc1ccc(S(=O)(=O)N2CCOCC2)s1)N1CCN(c2cccc(C(F)(F)F)c2)CC1	D1 antag -32
COc1ccccc1CNC(=O)CCCn1c(=O)c2cccn2c2ccccc21	D1 antag -36
COC(=O)CNC(=O)CCc1nnc(C2(c3ccc(Cl)cc3)CCC2)o1	none
CC(NCc1ccc(OCc2ccc(Cl)cc2)cc1)C(O)c1ccccc1 (stereo not drawn)	D1 agonist 38
CC(=O)c1ccc(NC(=O)/C=C/c2ccc(C)o2)cc1	none
CCOc1ccccc1NC(=O)NCc1ccco1	none

High-throughput results as filed in PubChem.
